# Shiga toxin inh – inhibitors of Shiga toxin in Vero cells; inhibition, % at 38.7 µM; AID 2315; 9.2% of 290,000 active; Vero cells, Shiga toxin protein synthesis inhibition reporter; in the data active = inhibition mostly above about 28%, no sharp cut-off; inactive = mostly below about 43%; also: 0% is about no effect
# NS1 inh – influenza NS1 inhibition; Potency, µM (series often up to 46.1 µM), without a hit: top-dose activity, positive = more growth; 0.4% of 270,000 active; AID 2326; calls by dose curve; also: potency is read from the fitted curve at half-maximal effect; actives are rising curves; nearly all actives have a fitted effect of over 50% in size
#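 S. cerevisiae expressing influenza A NS1, grown in glucose, washed, then diluted 1:100 into pH 6.0 -URA galactose medium with 23 nl compound. Growth recovery read as OD600; NS1-free strain serves as control.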
# Pf growth 96h – P. falciparum growth inhibition at 96 hour, primary screen for plastid delayed-death inhibitors; P. falciparum luciferase reporter growth, 96 h; Potency, µM (series often up to 28.7 µM), inactives show top-dose activity change, negative = inhibition, actives largely listed as inhibitors; 6.9% of 320,000 active; AID 504834; also: potency is read from the fitted curve at half-maximal effect; % is scaled to controls: 0 for no effect and ±100 for the full control effect
#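 96 h incubation, 37 C, 5% CO2, of luciferase-reporter P. falciparum-infected RBCs (2% hematocrit, 0.05% parasitemia final) with test compounds; endpoint luminescence.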
# CHX counter – affects cycloheximide protein synthesis inhibition readout, counter-screen. cell reporter, cycloheximide protein synthesis inhibition counterscreen. max response, %. 12% of 300,000 active. AID 2314; in the data active = max response mostly above about 13%, no sharp cut-off; inactive = mostly below about 14%; also: read at 38.3 µM for the half of the compounds with a filed dose; 0% is about no effect
# Pf growth 48h – inhibits P. falciparum growth in the first generation, 48 h; Potency, µM (top dose mostly 28.7 µM), without a hit: at the highest dose activity change, negative = inhibition, actives largely listed as inhibitors; P. falciparum luciferase growth in erythrocytes, 48 h; AID 504832; 5.9% of 310,000 active; also: potency is read from the fitted curve at half-maximal effect; % is scaled to controls: 0 for no effect and ±100 for the full control effect
#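 First compound was added to culture medium, then infected red cells at 0.1% parasitemia and 2% hematocrit (final). After incubation at 37 C under 5% CO2, luciferase detection reagent was dispensed and light output recorded.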
# Sm TGR block – S. mansoni TGR enzyme inhibition; Q962Y6; purified TGR, DTNB reduction, TNB absorbance 405 nm; Potency, µM (top dose mostly 114 µM), inactives show at the top dose activity change, negative = inhibition, most hits filed as inhibitors; 3% of 360,000 active; AID 485364; also: potency is read from the fitted curve at half-maximal effect; % is scaled to controls: 0 for no effect and ±100 for the full control effect; nearly all actives have a fitted effect of over 60% in size
#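 TGR 20 nM + NADPH 100 uM (dispensed conc.), cpd preinc 15 min RT; start with NADPH (500 uM addition) then DTNB (15 mM addition). Kinetic TNB absorbance, 405 nm filter. Four-parameter Hill fit across titration.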
# Starred values were filed as active, the others as inactive; ? = inconclusive; / = no result shown; [ ] = dose if it differs, or a comment. Only some compounds are listed: those with a hit (about 21% of all), similar ones and a draw of the others. Unless noted, calls follow the shape of the dose curve; as a rule, active = well fitted curve in the direction sought with a large enough effect; inconclusive = small, poorly fitted or top-dose-only effect, or another doubt; inactive = no such curve, though single readings can be large; an effect the other way counts as inactive or inconclusive.
SMILES,Shiga toxin inh,NS1 inh,Pf growth 96h,CHX counter,Pf growth 48h,Sm TGR block
COc1ccccc1C(=O)Nc1cc2c(cc1N1CCCCC1)n(C)c(=O)n2C,/,/,/,/,/,5%
COc1cc(/C=N/NC(=O)c2ccncc2)ccc1OC(=O)c1cccc(F)c1,-10,8%,1%,-2,8%,3%
COc1cc(/C=N/N=C(\N)c2nonc2N)cc(OC)c1O,79*,0%,52%,47*,71%,28µM*
COc1ccc(NC(=O)CN(C)C(=O)c2cc(-c3ccco3)nc3ccccc23)cc1,/,/,?,/,?,5µM*
COc1ccc(/C(N)=N/O)c(OC)c1,-20,-2%,18%,-4,0%,4%
COc1ccc(C(CNC(=O)c2oc3ccc(Cl)cc3c2C)N2CCCCC2)cc1 (stereo not drawn),17,2%,?,0,?,10%
COC(=O)c1cc2oc(C)cc2n1Cc1c(C)cc(C)cc1C,/,/,/,/,/,0%
Cc1cc(C(F)(F)F)c(C#N)c(N2CCOCC2)n1,-18,-4%,20%,8,53%,4%
Cc1ccc(C)c(NC(=O)C2CC(Cl)=CCC2C(=O)O)c1 (stereo not drawn),-6,4%,/,0,5%,2%
O=C(Nc1ccc(Br)cc1)c1cccc(S(=O)(=O)N2CCc3ccccc32)c1,/,/,/,/,/,1%
N#CCC(CNc1ncc(C(F)(F)F)cc1Cl)OC(=O)c1cccc([N+](=O)[O-])c1 (stereo not drawn),0,-3%,4.7µM*,-1,13µM*,9%
CCNC(=O)COc1ccc(OCc2ccccc2)cc1,102*,-1%,2%,32*,17%,0%
CC(=O)N1CCN(c2ccc(NC(=O)c3ccc(Cl)cc3)cc2)CC1,-12,19%,?,-4,-4%,-1%
COc1ccc(/C=N/NC(=O)c2ccoc2C)cc1COc1c(C)cccc1C,117*,-115%,10µM*,33*,?,4%
O=[N+]([O-])c1ncccc1Oc1nc(-c2cccnc2)nc2ccccc12,-1,/,1%,-3,?,4%
CCCCn1c(SCC(=O)NCc2ccco2)nc2ccccc2c1=O,-5,0%,-42%,6,/,-20%
COCCSc1nnc(NC(=O)C(C)(C)C)s1,111*,0%,481%,59*,143%,25%
CCOc1cc(/C=C/C(=O)c2ccc(OC)c(CN3CCOCC3)c2)cc(Br)c1O,1,6%,9.3µM*,-6,13µM*,?
CCOc1ccc(CNC(=O)CSc2c3c(nc4cc(Cl)ccc24)CCCC3)cc1,/,/,/,/,/,19%
Cc1cc(-c2ccccc2)nc(N/N=C/c2ccc(O)cc2)n1,/,/,?,/,?,0%
C/C(=N\NC(=O)c1ccc([N+](=O)[O-])cc1)c1cccc([N+](=O)[O-])c1,3,/,?,11,27%,-9%
O=C(N=Nc1c(O)[nH]c2ccccc12)c1cccc(S(=O)(=O)N2CCCCC2)c1,63*,?,3.3µM*,12*,9.3µM*,5%
O=C(O)C1=C[C@@H](c2ccc(Br)cc2)C[C@@H](OCc2ccc(CO)cc2)O1,-7,5%,17%,3,5%,40µM*
CCc1cccc(NC(=O)c2ccc3c(=O)n4c(nc3c2)CCCCC4)c1,76*,-5%,-15%,38*,?,30%
O=C(CSc1nc(-c2ccccc2)cs1)NCc1ccco1,44*,-9%,/,22*,20%,-16%
Cc1ccc(-c2nc(S(=O)(=O)c3ccccc3)c(SCC(=O)NCC3CCCO3)o2)cc1 (stereo not drawn),15,28%,?,-2,?,-26%
CCOCCn1c(CN2CCN(CCO)CC2)nc2c1c(=O)n(C)c(=O)n2C,15,-7%,20%,-3,39%,1%
Cc1cccc(C(=O)OCC(=O)NCc2ccco2)c1,/,/,-29%,/,-5%,-32%
CCC(=O)O[C@@]1(C(=O)SCF)[C@@H](C)C[C@H]2[C@@H]3C[C@@H](F)C4=CC(=O)C=C[C@@]4(C)[C@]3(F)[C@@H](O)C[C@]21C,/,/,4.1µM*,/,5.7µM*,/
CC12CC[C@@H]3c4ccc(OP(=O)(O)O)cc4CCC3C1CCC2=O (stereo partly drawn),/,-3%,/,/,/,/

# Source: PubChem BioAssay (National Center for Advancing Translational Sciences (NCATS))
